Shown are actives, neighbours in structure and some others; about 0.32% of the full set was active somewhere.
GPT2 inh: inhibitors of human GPT2 alanine aminotransferase; actives 0.25% (n = 100,000); Q8TD30; Potency, µM (titrated, usually from 57.7 µM), inactives show at the highest dose activity change, negative = inhibition, most hits filed as inhibitors; Recombinant GPT2, coupled pyruvate oxidase/HRP Amplex Red fluorescence; AID 1671188; further: nearly all actives have a fitted effect of over 60% in size
Target sequence (Q8TD30 whole entry, looked up): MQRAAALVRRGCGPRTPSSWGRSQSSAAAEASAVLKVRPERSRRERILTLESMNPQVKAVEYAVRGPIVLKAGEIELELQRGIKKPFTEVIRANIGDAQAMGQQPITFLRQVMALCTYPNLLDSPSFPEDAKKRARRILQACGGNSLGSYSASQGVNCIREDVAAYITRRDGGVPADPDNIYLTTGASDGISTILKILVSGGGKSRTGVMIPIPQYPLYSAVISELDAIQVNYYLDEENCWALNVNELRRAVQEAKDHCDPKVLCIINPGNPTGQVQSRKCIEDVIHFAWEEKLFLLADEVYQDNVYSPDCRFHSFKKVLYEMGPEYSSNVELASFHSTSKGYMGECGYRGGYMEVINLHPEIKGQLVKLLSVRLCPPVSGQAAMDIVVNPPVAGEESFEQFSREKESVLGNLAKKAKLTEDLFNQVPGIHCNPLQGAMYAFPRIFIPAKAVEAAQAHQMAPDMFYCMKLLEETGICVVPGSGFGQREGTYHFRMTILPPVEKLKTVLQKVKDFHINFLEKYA
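Fluorescence read-out: pyruvate from GPT2 turnover coupled to pyruvate oxidase, HRP and Amplex Red (0.2mM ThPP, 0.2U/mL PO and HRP, 50uM Amplex final). Substrates 250uM a-KG, 2mM L-alanine; enzyme 10ng/uL; 30 min RT.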
SNCA expr inhib: reduces expression of the alpha-synuclein gene; HEK-293 SNCA-luciferase knock-in, luminescence, 24 h; AID 1671194; Potency, µM (doses to about 57.2 µM), inactives show at the top dose activity change, negative = inhibition, hits mostly inhibitors; actives 0.17% (n = 140,000);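 further: plate controls were DMSO cells for no effect and cell-free wells for full effect; nearly all actives have a fitted effect of over 45% in size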
SNCA viab count: cell viability loss counter-screen. actives 0.12% (n = 150,000). HEK-293-SNCA-luc viability, GF-AFC fluorescence, 24 h. Potency, µM (highest dose often 57.1 µM), for inactives: at the top dose activity change, negative = cytotoxicity, hits mostly cytotoxic;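 further: 0% = DMSO-treated cells and -100% = medium-only wells without cells; nearly all actives have a fitted effect of over 30% in size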
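HEK-293-SNCA-luc cells (1500/well) plated 24 h, then exposed 24 h to a dilution series; GF-AFC added 30 min at 37C, fluorescence 405/540 nm; normalised to medium-only and DMSO wells, Hill fit.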
The depositor's hits bear a star; i = inactive; ? = inconclusive; / = no result shown; ! = a repeat was not active; [ ] = remark or other dose. The call rests on the fitted dose curve; in most records, active means well fitted curve in the direction sought with a large enough effect; inconclusive means small, poorly fitted or top-dose-only effect, or another doubt; inactive means no such curve, though single readings can be large; an effect the other way counts as inactive or inconclusive. Unless noted, on the % scale 0 is the no-effect control and ±100 the full control effect; potency means the concentration at half of the fitted maximal effect.

SMILES	GPT2 inh	SNCA expr inhib	SNCA viab count
CCc1cnn2c(NCc3ccc[n+]([O-])c3)cc(N3CCCC[C@@H]3CCO)nc12	i	0.061µM*	?
Cc1cc(Nc2cc(N3CCN(C)CC3)nc(/C=C/c3ccccc3)n2)n[nH]1	i	/	30µM*
CCS(=O)(=O)c1ncc(Cl)c(C(=O)N(Cc2ccccc2)Cc2ccco2)n1	/	?	8.9µM*
CC1CCCC[C@H]2C(=O)C=C[C@H](O)[C@@H]2CC(=O)O1 (stereo partly specified)	4%	/	9.5µM*
COC1=C(OC)C(=O)c2ccccc2C1=O	2.8µM*	?	-12%
Cc1nn2c(c1-c1ccccc1Oc1ccccc1)N(Cc1cccc(O)c1)CCC2	-13%[88.5 µM]	?	?
COc1ccccc1-c1cccc(CN2CCCC(C(=O)NCc3ccc(F)cc3)C2)c1 (stereo unspecified)	i	-13%	-8%
COc1cccc(C(=O)N2CCC(Cc3noc(-c4ccccc4)n3)C2)c1 (stereo unspecified)	-2%	4%	5%
O=C(NCc1ccccc1Cl)c1nc2sccn2c1-c1cccc(C(F)(F)F)c1	-12%	-5%	-8%
Cc1cccc(CN2CCCn3nc(C)c(-c4ccccc4-c4ccccc4)c32)n1	i	4.5µM*	?
CN(C)c1ccc(CN2CCC3(CC2)COc2ccccc2C(=O)N3)cc1	i	-12%	-12%
CSc1ccc(-c2cccc(C(=O)NCC(=O)NCc3cccc(C(F)(F)F)c3)c2)cc1	i	-1%	-12%
Cc1ccc(C(=O)NC2CCN(c3ccnc4ccnn34)C2)cc1 (stereo unspecified)	1%[88.5 µM]	-11%[87.6 µM]	4%[87.6 µM]
CO[C@@]12[C@H](COC(N)=O)C3=C(C(=O)C(C)=C(N)C3=O)N1C[C@@H]1N[C@@H]12	14µM*!	?	10%
CN(Cc1cccnc1)c1nc2c(c(=O)[nH]1)CCN(Cc1ccccc1C(F)(F)F)CC2	i	3%	-15%
Cc1ccc(NC(=O)C2CCc3nnc(C4CC4)n32)cc1 (stereo unspecified)	?	3%[87.6 µM]	-30%[12.5 µM]
Cc1cc(C)n(CCC(=O)N2CC(Oc3ccc(-c4nc(-c5ccccc5)no4)cc3)C2)n1	-8%	?	?
COc1ccc(NC(=O)N2CCC(CCc3nc(C4CCOCC4)no3)CC2)cc1F	i	18%	-8%
C[C@](Cc1ccc(O)c(O)c1)(NN)C(=O)O	4%	-16%	-1%
O=C1CC2(CCN(C(=O)C3CCN(C(=O)c4ccc(C(F)(F)F)cc4)CC3)CC2)Oc2ccccc2N1	i	-18%	-13%
O=C(Nc1ccccc1F)C1CCCCN1Cc1ccc(-c2cccs2)cc1 (stereo unspecified)	-4%	?	-3%[12.5 µM]
CCCCNC(=O)CSc1nc2ccccc2nc1Cc1ccc(C)cc1	/	0%	-2%
COc1ccc2[nH]c3c(c2c1)CCNC31CCN(C(=O)c2cccnc2C)CC1	3%	20µM*	-3%[12.5 µM]
COc1ccc(N2CC3CCC(C2)N3Cc2ccc(NC(C)=O)cc2)cc1	?	-30%	0%
Cc1nn2c(c1-c1ccccc1OCc1ccccc1)N(Cc1ccc(C(=O)O)s1)CCC2	-20%	11µM*	?
SMILES	GPT2 inh	SNCA expr inhib	SNCA viab count
COc1cc(F)ccc1-c1cc(-c2c(C)noc2C)c2cncn2c1	-8%[88.5 µM]	29%[87.6 µM]	-2%[87.6 µM]
CC(C)C[C@@H]1N[C@H](C(=O)N2CCOCC2)Cc2cn(Cc3ccccn3)c3cccc1c23	i	-22%[87.6 µM]	2%[87.6 µM]
O=C(C1CCCC1)N1CC2(CCN(Cc3c[nH]c4ccccc34)CC2)Cc2ccccc21	3%	?	?
O=C(NCc1ccco1)c1ccc2c(c1)CC(=O)N2Cc1cccc(F)c1	i	27%	5%
Cc1cc(C)c2c(CC(=O)Nc3ccc(S(=O)(=O)N4CCCCC4)cc3)coc2c1	/	22µM*	-11%
CNC(=O)c1cc(-c2cccc(NC(C)=O)c2)cc2c1OCCN2Cc1cccnc1	-3%[88.5 µM]	79%[87.6 µM]	-8%[87.6 µM]
Cc1cccc(NC(=O)CN2C(=O)C(c3ccccc3)=NC23CCCC3)c1C	4%	16µM*	-17%[12.5 µM]
CCN1CCN(c2ccc(Nc3cc(N(C)C(=O)Nc4c(Cl)c(OC)cc(OC)c4Cl)ncn3)cc2)CC1	8.9µM*	56%	?
COCCOc1nc(-c2ccc(Cl)c(Cl)c2)n(-c2ccc(NC(=O)CCl)cc2)n1	-3%	15%	30µM*!
O=C(NCc1cccc(F)c1)c1ccc2c(c1)CC(=O)N2Cc1ccccc1	-12%	13µM*	-2%
Cc1noc(C)c1-c1cc2c(c(-c3cccc(OC(C)C)c3)c1)C(=O)N(C)C2	3%[88.5 µM]	84%[87.6 µM]	-29%[87.6 µM]
COc1ccc(CCNC(=O)C2CCCN2C(=O)c2cccc(-c3ccccc3OC)c2)cc1 (stereo unspecified)	?	8%	-1%
CC(=O)N1CCN(C(=O)c2ccc3nnc(Cc4ccc(Cl)cc4)n3c2)CC1	0%	-3%	-5%
CC(N)(Cc1ccc(O)c(O)c1)C(=O)O (stereo unspecified)	8.9µM*	6%	-9%
CN1CCCC(c2n[nH]c(=O)n2-c2ccc3c(c2)OCO3)C1 (stereo unspecified)	5%	4%	-2%
COc1ccc(-c2nn(-c3ccc(F)cc3)c(OC(C)=O)c2-c2ccc(NC(C)=O)cc2)cc1OC	?	19%	-12%
Cc1cccc(-c2[nH]c(C(C)(C)C)nc2-c2ccc3c(c2)OCO3)n1	2%	-31%	-16%
O=c1c(-c2cccs2)nc2cnc(N3CCNCC3)nc2n1Cc1cccs1	/	18µM*	?
COc1ccc(C(=O)NC2CCN(c3cnn(CC4CC4)c(=O)c3)CC2)cc1OC	-7%	15%	8%
Cc1ccc(NC(=O)CN2C(=O)COc3ccc(S(=O)(=O)N4CCCCCC4)cc32)cc1C	/	-8%	?
Cc1cccc(-n2ncc(C(=O)Nc3ccc4c(c3)OCO4)c2C2CCN(C(=O)OC(C)(C)C)CC2)c1	/	4%	?
Cc1cccc(Cn2cc3c(=O)n(CC(=O)Nc4ccc(C)c(F)c4)nc-3c3cc(F)ccc32)c1	/	22µM*	-14%
COc1ccc(Cn2c(=O)c(C(=O)NCCc3ccc(F)cc3)nc3cccnc32)cc1	0%	28%	-13%
CCOC(=O)c1c(C)c(-c2ccccc2)n(CC(=O)NC2CCCCC2)c1C	/	26%	14%
Cc1coc2c1C(=O)C(=O)c1c-2ccc2c1CCCC2(C)C	14µM*	-1%	-1%
COCCn1c2c([n+](Cc3cnccn3)c1C)C(=O)c1ccccc1C2=O	0.15µM*	0.096µM*	0.076µM*
Cc1nn2c(c1-c1ccccc1N1CCCC1)N(C(=O)c1cc3ccccc3n1C)CCC2	i	?	?
CC(=O)NC1(C)CN(Cc2ccc(-c3ccc(Oc4ccccc4)cc3)s2)C1	-5%[88.5 µM]	48%[87.6 µM]	-17%[87.6 µM]
